PKA-R1A act: activators of PKA-R1A complex; P00514+P68181; PKA-R1A dissociation, Cy5-IP20 fluorescence polarization; scaled: DMSO 0%, 113 µM cGMP 100%; activation, % at 11.4 µM; actives 0.083% (n = 340,000); AID 504707;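 active means percent activation above the mean of all tested compounds plus 3 SD, cut at about 19% in these data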;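 further: higher means more PKAc released from R1A so a rise in polarization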
MsrA act: activators of bovine methionine sulfoxide reductase A. purified bovine MsrA, absorbance read-out. activation, % at 10.6 µM. actives 0.3% (n = 360,000). AID 602163; in the data active means activation above about 7.5%;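 further: 0% = vehicle and 100% = reference activator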
MsrA inh: inhibits bovine methionine sulfoxide reductase A; actives 0.75% (n = 360,000); inhibition, % at 15.5 µM; purified bovine MsrA, absorbance read-out; in the data active means inhibition above about 4.5%;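 further: 0% = vehicle wells with enzyme and 100% = reference inhibitor wells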
SUMO Mot1 rescue: SUMOylation pathway inhibition by Mot1-301 growth rescue | S. cerevisiae Mot1-301 growth rescue, ATP luminescence, 38.5C; percent above DMSO median, 100 means doubled | growth rescue, % at 18.8 µM | actives 1% (n = 320,000);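 active means every valid replicate shows activation above 250% relative to neutral control wells; inactive means the rest, any valid replicate at or below 250%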;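 further: OY570 slx delta 5 strain wells were the positive control but not used for scaling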
PKA-R2B act: PKA-R2B complex activation; AID 504700; PKA-R2B holoenzyme dissociation, Cy5-IP20 fluorescence polarization; R2B truncated from residue 108, S112A mutant; 0% DMSO only, 100% 113 µM cGMP; P22694+P31323; activation, % at 11.4 µM; actives 0.079% (n = 340,000);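 active means activation above a cutoff set at the mean over all compounds plus 3 SD, cut at about 18% in these data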;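 further: higher means more holoenzyme dissociation and a rise in polarization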
Target sequence (P31323 whole entry, looked up, other chains not shown, the tested form may be a part): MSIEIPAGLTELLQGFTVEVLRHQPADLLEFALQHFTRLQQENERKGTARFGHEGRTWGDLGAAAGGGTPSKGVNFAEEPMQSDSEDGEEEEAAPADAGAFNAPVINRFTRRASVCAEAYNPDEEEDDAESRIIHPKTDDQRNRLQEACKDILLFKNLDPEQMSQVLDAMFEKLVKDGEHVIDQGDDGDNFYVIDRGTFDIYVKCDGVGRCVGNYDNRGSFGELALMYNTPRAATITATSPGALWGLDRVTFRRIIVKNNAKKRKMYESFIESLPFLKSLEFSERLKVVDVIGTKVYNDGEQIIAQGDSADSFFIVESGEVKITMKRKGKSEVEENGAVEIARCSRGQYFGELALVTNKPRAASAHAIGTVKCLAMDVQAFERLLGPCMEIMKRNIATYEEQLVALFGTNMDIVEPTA
Mot1 SUMO dose: yeast SUMO pathway inhibition in dose response | shares compounds with SUMO Mot1 rescue | S. cerevisiae Mot1-301 galactose growth, ATP luminescence, 24 h; -100 = growth of slx-deleted rescue strain | growth activity, percent, % at 42 µM | 2,300 tested, under 10 active;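 active means Signal drops as the depositor expects, and the fitted half-maximal dose is no more than ten times the top valid tested dose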;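 further: more negative values mean stronger growth rescue toward the control strain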
* marks the source's active call; other numbers are inactive results; . = no result given; + = active, no number. Only some compounds are listed: those with a hit (about 2% of all), similar ones and a draw of the others.

SMILES	PKA-R1A act	MsrA act	MsrA inh	SUMO Mot1 rescue	PKA-R2B act	Mot1 SUMO dose
CCOc1ccc(Br)cc1CNCCN1CCOCC1	-6	-10	0	399*	-3	0
CC1(C)OC(=O)N(c2ccccc2)C12C=Cc1c(ccc3ccccc13)O2 (stereo unspecified)	-4	-7	-1	274*	0	.
CC(=O)c1c(C)oc2c1C(=O)c1ccccc1C2=O	-4	2	0	-66	6	.
O=[N+]([O-])c1ccc(N/N=C/c2cccc(O)c2)cc1	-13	0	2	484*	-6	-2
COc1ccc2c(c1)[C@H]1[C@H](CO2)[C@H](c2ccccc2)[C@]2(C)C(=O)Nc3ccc(Br)cc3C(=O)N12	3	-11	1	548*	-8	-1
COc1ccc(C(=O)NCCSc2ccc(C)cc2)cc1	-2	-3	0	470*	13	0
COc1cc(OC)c2cc(C(=O)N/N=C/c3cccc(OC)c3O)[nH]c2c1	-8	-9	1	-3	4	.
CN1CCc2c(sc3nc(SCC(N)=O)n(-c4ccccc4)c(=O)c23)C1	7	0	2	0	0	.
Cc1ccc(C(=O)CCC(=O)OCC(=O)N(C)c2c(N)n(Cc3ccccc3)c(=O)[nH]c2=O)cc1	3	-2	-1	-16	-4	.
CCOc1ccc2[nH]c(=O)c(CN(Cc3ccco3)Cc3nnnn3Cc3ccccc3)cc2c1	1	-2	0	132	-3	.
CCOc1ccccc1N(C(=O)c1snc(C(N)=O)c1N)C(CC)C(=O)NC1CCCC1 (stereo unspecified)	-6	-11	0	578*	-9	0
COc1ccc(C)cc1NC(=S)N1CCN(c2ccccn2)CC1	4	-2	0	513*	-3	1
COc1ccc(N2C(=O)c3[nH]nc(-c4ccccc4)c3C2c2cccc(C(F)(F)F)c2)cc1 (stereo unspecified)	.	.	1	.	.	.
CCn1ncc(Br)c1C(=O)Nc1ccc(OC(F)(F)F)cc1	-7	-2	-1	451*	2	-1
CCOC(=O)c1cc2c(ccn2-c2ccc(F)cc2)n1CC(=O)N1CCN(C(=O)c2ccco2)CC1	1	-1	1	378*	-10	-1
O=S(=O)(NC1CCCCC1)c1ccc(Br)cc1	4	-1	2	136	4	.
CCCn1nc(C(=O)NNC(=O)c2cc(S(=O)(=O)NC)ccc2Br)c2ccccc2c1=O	2	-7	0	549*	-2	-1
Cc1ccc(NC(=O)CN2C(=O)COc3ccc(S(=O)(=O)N4CCOCC4)cc32)cc1F	-20	-1	2	500*	-15	0
COc1cc(C(=O)Oc2cccnc2)cc(OC)c1OC	-6	0	0	481*	1	0
CCN1C(=O)N(C(C)=O)[C@@H]2C[C@H](C(=O)N3CCCC3)[C@H](C)[C@H](c3ccccc3)C[C@@H]21	.	.	0	.	.	.
CCNC(=O)C1CCCN(Cc2cc(-c3ccccc3)on2)CC1 (stereo unspecified)	.	-1	-1	.	.	.
CSc1ccc(OC2(C)CCN(Cc3ccc(-c4ccccn4)cc3)C2)cc1 (stereo unspecified)	.	-1	-1	.	.	.
COC(=O)c1ccc(N=NN2CCCCCC2)cc1	-10	-12	4	-5	-4	.
Cc1c(CC(=O)O)c(=O)oc2cc3c(cc12)CCC(C)(C)O3	2	-8	2	11	-3	.
COc1ccc2c(c1)[C@H]1[C@H](CO2)[C@H](c2ccccc2)[C@]2(C)C(=O)Nc3cc(F)ccc3C(=O)N12	-4	0	0	376*	10	-1
SMILES	PKA-R1A act	MsrA act	MsrA inh	SUMO Mot1 rescue	PKA-R2B act	Mot1 SUMO dose
O=C(CSc1nc2ncccc2[nH]1)NC1CCCCC1	7	-1	-1	929*	4	0
Clc1ccccc1-c1ccc2ncnc(NCc3cccs3)c2c1	0	-9	1	411*	-17	-3
CS(=O)(=O)c1cccc(OCCCN2CCC(C(O)(c3ccccc3)c3ccccc3)CC2)c1	.	.	-1	.	.	.
Cc1ccc(CSCCNC(=O)c2ccc(NS(C)(=O)=O)cc2)cc1	-3	-2	0	453*	4	0
Cc1ccc(S(=O)(=O)N2CCCc3nc(-c4ccc(F)cc4)ccc32)cc1	.	.	0	.	.	.
COc1ccc(C(=O)N/N=C/c2sc(N3CCOCC3)nc2-c2ccccc2)cc1OC	4	-3	1	15	-6	.
CCn1nccc1NC(=O)c1csc([C@@H]2O[C@H](CO)[C@H](O)[C@H](O)[C@H]2O)n1	.	-4	-1	.	.	.

Assay outcomes from PubChem BioAssay.
